# Records with an inconclusive call do not appear. Calls of active or inactive are those of the source. Calls come from the whole dose curve; as a rule, active = well fitted inhibition curve with a large enough effect; inconclusive = small, poorly fitted or top-dose-only effect, or effect the other way; inactive = no such curve, though single readings can be large or run the other way.
# Assay: Concentration response confirmation VP16 counterscreen for inhibitors of ROR gamma transcriptional activity; note: nearly all actives have a fitted effect of over 70% in size
# Conditions: Drosophila S2 Gal4-VP16 UAS-luciferase, luminescence, 20 h; series mostly up to 46.1 µM; activity change, negative = inhibition: at the top concentration
# Source text: NIH Molecular Libraries Probe Production Network [MLPCN] NIH Chemical Genomics Center [NCGC] MLPCN Grant: R03 DA026211-01 Assay Provider: Dan Littman, New York University Assay Overview: The retinoic acid-related orphan receptor (ROR) gamma is a transcription factor that has a central role in the differentiation of Th17 cells, a subset of T helper cells that secrete the inflammatory cytokines IL-17, IL-17F, and IL-22. Th17 cells have been implicated in graft versus host disease, autoimmune disease and asthma. ROR gamma is induced in naive T helper cells in the presence of TGF-beta combined with IL-6, IL-21, or IL-23, and thereafter directs the expression of the Th17 lineage cytokines. To identify nonspecific inhibitors, a Drosophila Schneider cell line was stably transfected with two vectors: a gene expressing a fusion of the Gal4 DNA binding domain and the transactivation domain of the viral transcription factor VP16, under the control of the metallothionine promoter and a Photinus luciferase reporter regulated by the Gal4 binding site enhancer, UAS. […] Small molecule inhibitors that inhibit components common to the RORgt and VP16 assays, such as the Gal4 DNA binding domain or the UAS luciferase reporter, will be active in both assays and thus scored as nonspecific.
# Assay Protocol Summary: For screening, 600 cells in 4 uL/well were dispensed into white solid 1536-well plates (Grenier) using a solenoid-based dispenser. Following transfer of 23 nL compound or DMSO vehicle by a pin tool, the plates were incubated 1 hr at ambient temperature, and 1 uL/well copper sulfate (700 uM final concentration) was added. The plates were centrifuged 15 s at 1000 RPM and incubated 20 hr at ambient temperature. After addition of 1.5 uL Photinus luciferase detection reagent, the plates were incubated 10 min at ambient temperature and then read by an ViewLux (Perkin Elmer) to detect luminescence.
# % is set by controls: 0 for no effect and ±100 for the full control effect; potency is the fitted concentration of half-maximal effect.
Compound,Potency,"activity change, negative = inhibition"
CC(C)(C)c1ccc(-c2noc(CCC(=O)Nc3cccnc3)n2)cc1,1.99 µM (active),
CCC(C)NC(=O)CSc1nnc(-c2cc(-c3ccc(C)cc3)nc3ccccc23)n1N (stereo not given),,2.63% (inactive)
Oc1ccccc1-c1cc(-c2ccc3c(c2)OCCO3)n[nH]1,19.9 µM (active),
Cc1ccc(C(=O)O/N=C/c2ccc(N(C)C)cc2)cc1,,15.9% (inactive)
Cc1ccc(-c2n[nH]c(=S)n2/N=C/C=C\c2ccccc2[N+](=O)[O-])cc1,,-3.42% (inactive)
Oc1ccc(COCc2ccccc2)c2cccnc12,2.5 µM (active),
CC(C)(C)S(=O)(=O)c1cnc2c(-c3ccc(F)cc3)cnn2c1N,12.5 µM (active),
CC(C)(C)S(=O)(=O)c1cnc2c(-c3ccc(Cl)cc3)cnn2c1N,6.28 µM (active),
CCn1cc(C(=O)O)c(=O)c2cc(F)c(N3CCN(C(=S)NC(=O)c4ccccc4C)CC3)cc21,,6.87% (inactive)
COc1ccc(/C=C/C(=O)NC(=S)NCC2CCCO2)cc1 (stereo not given),14.1 µM (active),
Cc1ccc(NC(=S)NCCN(C2CCCCC2)C2CCCC2)cc1C,22.3 µM (active),
O=C(CSc1ccccc1C(=O)N1CCCCC1)NCC1CCCCC1,,0.588% (inactive)
COc1ccc(-c2nc(CS(=O)(=O)CC(=O)NCCc3ccc(C)cc3)c(C)o2)cc1,,-7.61% (inactive)
CCN1CCCc2cc(CN(CCN3CCOCC3)C(=S)Nc3ccccc3C)ccc21,15.8 µM (active),
COc1cc(C2c3cc4c(cc3C(OC3OC5COC(c6cccs6)OC5C(O)C3O)C3COC(=O)C23)OCO4)cc(OC)c1O (stereo not given),25 µM (active),
S=c1[nH]c(-c2ccc(Br)cc2)cn1CCc1ccccc1,14.1 µM (active),
COc1ccccc1CNC(=O)[C@@H](NC(=O)C1CCN(C(=O)[C@@H]2CCCN2C(=O)OC(C)(C)C)CC1)C(C)C,,0.516% (inactive)
COc1ccc(-c2nnc(-c3ccc(N(C)C)cc3)o2)cc1,,-19.3% (inactive)
Cc1c(CCC(=O)N[C@@H](CC(C)C)C(=O)O)c(=O)oc2cc3oc4c(c3cc12)CCCC4,4.99 µM (active),
COC(=O)c1ccc2nc(Nc3nc4ccc(F)cc4s3)sc2c1,5.6 µM (active),

Compound,Potency,"activity change, negative = inhibition"
CN1CCN(CCC(=O)Nc2cccc(F)c2)CC1,,10.5% (inactive)
O=[N+]([O-])c1ccccc1/C=C/C=N/n1c(-c2ccccc2)n[nH]c1=S,,17.5% (inactive)
O=C1c2ccccc2C(=O)c2c1ccc1c(=O)n(C3CCCCC3)[nH]c21,,-27.9% (inactive)
O=C(O)/C=C/C(=O)Nc1ccccc1SC(F)(F)F,,4.95% (inactive)
Cc1ccc(NC2=C(Cl)C(=O)OC2OC(=O)c2ccco2)cc1 (stereo not given),,-1.27% (inactive)
O=C(/C=C/c1c(F)cccc1Cl)N1CCc2ccccc2C1,,7.93% (inactive)
CC(C)(C)c1cc(C(=O)N2CCc3ccccc32)ccn1,,4.76% (inactive)
Cc1cc(C)nc(-n2nc(C)cc2NC(=O)c2ccc(F)cc2F)n1,2.81 µM (active),
Cn1nccc1C(=O)NC1CCCc2c1cnn2-c1ccc(F)cc1F (stereo not given),1.58 µM (active),
Cc1cccc(-c2nc3cc(NC(=O)C4CCCO4)ccc3o2)c1 (stereo not given),2.5 µM (active),
c1ccc(Cn2c(-c3ccccc3)c[n+]3c2SCCC3)cc1,,-16.3% (inactive)
O=C1CC(c2ccc(F)cc2)CC(O)=C1C1NCCc2ccccc21 (stereo not given),,1.75% (inactive)
CCOc1ccc(C(=O)Nc2nc3ccccc3[nH]2)cc1OCC,12.5 µM (active),
CC1Oc2ccccc2N(CC(=O)NCCN2CCOCC2)C1=O (stereo not given),,-6.52% (inactive)
COc1ccc(-n2ncc(Cl)c(Cl)c2=O)cc1,19.9 µM (active),
CCN1CCN(CCC(=O)Nc2ccccc2)CC1,,-3.58% (inactive)
Cc1ccccc1C(=O)OC1OC(=O)C(Cl)=C1Nc1ccccc1 (stereo not given),,11.1% (inactive)
Cn1c(=O)[nH]c(=O)c2c1nc(NCc1ccco1)n2Cc1ccccc1Cl,,11.1% (inactive)
Cc1ccc(Oc2nc(-c3ccccn3)nc3ccccc23)cc1,3.53 µM (active),
O=C(CCCN1C(=O)/C(=C/c2ccccc2Cl)SC1=S)NNC(=O)c1ccc(Cl)cc1Cl,4.45 µM (active),

# — PubChem BioAssay AID2763 (National Center for Advancing Translational Sciences (NCATS), 2010)
